# Sampled rows, rich in hits. Any-hit rate of the full collection: about 9.4%.
# SMN2 splice up – SMN2 splice variant enhancement; HEK293 SMN2-luciferase splicing reporter, luminescence, 30-36 h; Potency, µM (highest dose often 46.1 µM), inactives show at the highest dose activity change, positive = activation, usual class: activators; AID 1458; hit rate 2.8% among 210,000; also: % of control where 0% means no effect; nearly all actives have a fitted effect of over 55% in size
#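 HEK293 cells carry an SMN2 minigene-luciferase reporter in which exon 7 inclusion puts luciferase in frame. Cells were seeded at 2000 cells/well, attached for 10-12 hours, then exposed to compounds for 30-36 hours at 37C before ONE-Glo luminescence.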
# Rab9 prom act – activators of Rab9 promoter. Huh7 Rab9 promoter-luciferase reporter, luminescence, 24 h. Potency, µM (highest dose often 9.22 µM), for the others: at the highest dose activation, negative = inhibition, usual class: activators. hit rate 2.8% among 320,000. AID 485297; also: % of control where 0% means no effect; nearly all actives have a fitted effect of over 60% in size
#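 Steps: seed 1500 Huh7 Rab9-luc cells per well, rest 2 h at 37 °C; add compound in DMSO; incubate 24 h; add luciferase reagent, 10 min ambient; read luminescence.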
# NPC1 prom act – NPC1 promoter activation. hit rate 2.4% among 320,000. Huh7 NPC1 promoter luciferase reporter, 24 h. Potency, µM (titrated, usually from 9.22 µM), for the others: at the highest dose activation, usual class: activators; also: % of control where 0% means no effect; nearly all actives have a fitted effect of over 60% in size
#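 In 1536-well qHTS, Huh7 cells harboring an NPC1 promoter–luciferase construct received compound for 24 h; activation was quantified by luminescence following luciferase reagent addition.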
# ELG1 repair inh – blocks ELG1-dependent DNA repair in HEK293T cells; HEK293T ELG1-luciferase reporter, luminescence, 16 h; DNA damage induced by 5-fluorouridine; Potency, µM (series often up to 46.1 µM), without a hit: top-dose activity change, negative = inhibition, actives largely listed as inhibitors; hit rate 2.3% among 330,000; AID 504467; also: % is scaled to controls: 0 for no effect and ±100 for the full control effect; nearly all actives have a fitted effect of over 55% in size
#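 In this reporter screen, reduction of luminescence relative to DMSO vehicle indicated activity. Compounds and 5-fluorouridine were added together to 2,000 cells per well, incubated for 16 hr at 37 °C, then developed with ONE-Glo.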
# ELG1 genotox – induces genotoxicity in HEK293T cells with luciferase-tagged ELG1; HEK293T ELG1-luciferase reporter, luminescence, 16 h; Potency, µM (titrated, usually from 46 µM), for inactives: at the highest dose activity change, positive = activation, most hits filed as activators; hit rate 1.3% among 330,000; also: % of control where 0% means no effect; nearly all actives have a fitted effect of over 60% in size
#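 After overnight (16 hr) compound treatment at 37 °C, ELG1-luciferase HEK293T cells were lysed with ONE-Glo; luminescence quantified 30 min later at room temperature.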
# FLuc modulator – inhibits or activates purified firefly luciferase, miR-21 counter-screen; purified FLuc, Km substrates, luminescence inhibition; Potency, µM (doses to about 57.5 µM), for inactives: at the highest dose activity change, negative = inhibition, hits mostly inhibitors; P08659; hit rate 6.9% among 360,000; AID 588342;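 also: plate controls were vehicle for no effect and reference inhibitor for full effect; nearly all actives have a fitted effect of over 55% in size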
# Target sequence (P08659 whole entry, looked up): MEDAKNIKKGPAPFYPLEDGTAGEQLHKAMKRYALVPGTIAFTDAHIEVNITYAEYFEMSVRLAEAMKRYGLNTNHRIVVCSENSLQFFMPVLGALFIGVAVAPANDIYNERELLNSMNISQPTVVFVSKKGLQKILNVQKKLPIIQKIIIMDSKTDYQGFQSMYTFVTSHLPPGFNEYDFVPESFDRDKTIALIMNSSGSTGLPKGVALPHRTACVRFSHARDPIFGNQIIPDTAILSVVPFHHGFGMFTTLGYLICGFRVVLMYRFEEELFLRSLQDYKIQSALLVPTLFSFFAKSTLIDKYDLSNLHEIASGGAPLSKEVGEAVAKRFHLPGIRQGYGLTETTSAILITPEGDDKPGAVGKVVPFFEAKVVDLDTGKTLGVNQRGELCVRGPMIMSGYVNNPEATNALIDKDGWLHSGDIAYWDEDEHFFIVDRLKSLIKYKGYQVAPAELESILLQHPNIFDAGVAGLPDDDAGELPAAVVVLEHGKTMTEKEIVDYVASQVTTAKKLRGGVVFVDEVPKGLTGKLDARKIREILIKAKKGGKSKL
#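 Biochemical qHTS of compounds, final roughly 60 µM downward over six points, against 10 nM purified firefly luciferase using Km concentrations of substrates (10 uM D-luciferin, 10 uM ATP) in Tris acetate pH 7.5 buffer; luminescence output.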
# * marks the source's active call; other numbers are inactive results; ? = inconclusive; · = no result given; [ ] = another dose, or the depositor's remark. Calls follow the shape of the dose curve; as a rule, active = well fitted curve in the direction sought with a large enough effect; inconclusive = small, poorly fitted or top-dose-only effect, or another doubt; inactive = no such curve, though single readings can be large; an effect the other way counts as inactive or inconclusive. Potency is read from the fitted curve at half-maximal effect.
SMILES,SMN2 splice up,Rab9 prom act,NPC1 prom act,ELG1 repair inh,ELG1 genotox,FLuc modulator
COC(=O)c1ccc(NC(=O)N2CCC(CN3CCc4ccccc4C3)CC2)cc1,·,·,·,·,·,-4%
COc1cc(/C=N/Nc2nn3cnnc3c3ccccc23)ccc1O,10%,8%,14%,?,1%,2.7µM*
O=C(CSC(=S)N1CCCCC1)c1ccccc1,0.56µM*,0.32µM*,0.5µM*,?,0.65µM*,1.2µM*
CCOc1cc2[nH]c(=O)n(CCCCC(=O)N3CCN(c4ccccc4OC)CC3)c(=O)c2cc1OCC,·,·,·,·,·,1%
CC(C)N1C/C(=C/c2ccsc2)C(=O)/C(=C/c2ccsc2)C1,-78%,-22%,-6%,18µM*,-11%,0%
CCOc1ccccc1C(=O)Nc1cc2c(cc1N1CCCC1)n(CC)c(=O)n2CC,·,-12%,-6%,8.2µM*,-20%,-2%
COc1cccc(Nc2nc(N)nc(-c3oc4ccccc4c3C)n2)c1,?,19%,-7%,0%,3%,19µM*
O=C(c1cc(-c2ccc(F)cc2)on1)N1CCCC1,·,0.63µM*,0.79µM*,?,?,2.7µM*
CCN(CC)CCCNC(=O)c1ccc2c(c1)N(Cc1c(F)cccc1Cl)C(=O)c1ccccc1S2,-65%,·,·,·,·,-5%
O=C(Nc1nc2c(F)cc(F)cc2s1)c1ccc(S(=O)(=O)N2CCc3ccccc32)cc1,·,·,·,·,·,-16%
CC(C)c1cc(C(=O)NCc2ccco2)no1,?,?,13%,?,15µM*,-14%
O=[N+]([O-])c1cc(-c2n(-c3ccccn3)c3ccccc3[n+]2-c2ccccn2)ccc1Cl,-25%,-2%,0%,18µM*,-16%,-1%
Cc1cc(C(F)(F)F)nn1-c1nc(-c2ccccc2)cc(C(F)(F)F)n1,-16%,·,·,·,·,-8%
Cc1nn(CC(=O)Nc2ccc(C(C)C)cc2)c(=O)c2c(C)n(-c3ccc(Cl)cc3)nc12,·,·,·,·,·,-17%
CC(=O)c1cccc(-n2c(=O)c3c4c(sc3n(CC(=O)c3ccc(Cl)cc3)c2=O)CN(C(C)=O)CC4)c1,-3%,·,·,·,·,0%
O=C(CSc1nc(-c2ccccc2)cc(C(F)(F)F)n1)NCc1ccco1,22%,-4%,1%,-5%,1%,-1%
Cc1ccc(C(=O)Nc2sc3c(c2C(=O)NCc2ccco2)CCCC3)cc1,12%,1%,-3%,?,13%,-18%
O=C1C=CC2(OCCCO2)C(Br)=C1CO,6%,·,·,·,·,·
O=C(Cc1cccs1)Nc1cccc(-c2nc3ccccc3o2)c1,-6%,-3%,-1%,11%,1%,-6%
CC(=O)Nc1ccc(NC(=O)COc2cc(O)c3c(c2)OC(C)(C)CC3=O)cc1,·,2%,11%,15%,10%,21µM*
Cc1ccccc1OCC(=O)Nc1ccc2c(c1)OCO2,-9%,7%,?,?,?,13µM*
O=C1c2oc3ccccc3c(=O)c2C(c2cccnc2)N1CCCN1CCOCC1 (stereo not drawn),-3%,9%,-2%,16%,0%,-1%
CCc1ccc(NC(=O)[C@H](C)NC(=O)C2CCN(C(=O)[C@@H](NC(=O)OC(C)(C)C)C(C)C)CC2)cc1,·,15%,18%,?,7%,21µM*
c1csc(-c2nnc(N3CCCCCC3)c3ccccc23)c1,·,10%,4%,?,1%,3µM*
Cc1[nH]c2ccccc2c1C(=O)/C=C/c1ccccc1,28%,?,3.2µM*,?,14%,4.8µM*
SMILES,SMN2 splice up,Rab9 prom act,NPC1 prom act,ELG1 repair inh,ELG1 genotox,FLuc modulator
Cc1cccc(CCn2c(=O)c3ccccc3n(Cc3ccccc3C)c2=O)c1,-12%,·,·,·,·,-16%
COc1ccc(Br)c2c1-c1nc(NC(=O)c3ccc(F)cc3)sc1C2,-2%,·,·,·,·,-5%
COC(=O)[C@@]1(Cc2ccccc2)[C@H]2c3cc(C(=O)N4CCCC4)n(Cc4ccccn4)c3C[C@H]2CN1C(=O)c1ccccc1,-19%,·,·,·,·,·
O=C(Nc1ccc(Cl)cc1)Nc1ccccc1Sc1ncc([N+](=O)[O-])s1,·,?,?,?,?,12µM*
Cc1nc2ccc(N)cc2s1,?,-7%,6%,2%,6%,5%
CC1=C(C(=O)Nc2ccc(CC(=O)NCc3ccccc3C)cc2)SCCO1,·,?,17%,?,?,2.4µM*
CCOc1ccc(/C=C/c2nc(C#N)c(N3CCN(CC)CC3)o2)cc1,-6%,·,·,·,·,-6%
CC(C)OCCCNC(=O)C(=O)Nc1c2c(nn1-c1ccccc1)CS(=O)(=O)C2,·,·,·,·,·,5%
CC1(C)CC(=O)C2=C(C1)O[C@@]1(CCCCN3C(=O)c4ccccc4C3=O)Cc3ccccc3C2O1,·,-12%[1.84 µM],-4%[1.84 µM],·,·,2%[11.5 µM]
COc1ccc(-c2nsc(SCC(=O)NCC3CCCO3)n2)cc1 (stereo not drawn),-24%,?,11%,?,9%,15µM*
CCCOc1cccc(C(=O)N(Cc2ccc(C)o2)C2CCS(=O)(=O)C2)c1 (stereo not drawn),-2%,·,·,·,·,5%
CN(c1ccccc1)S(=O)(=O)c1nnc(NC(=O)c2ccccc2)s1,·,·,·,·,·,0.19µM*
CCCN1Cc2cccc(C(=O)Nc3ccc(OC)cc3OC)c2C1=O,-2%,·,·,·,·,1%
COc1ccc(-c2nn(C)c3sc(C(=O)Nc4cc(OC)c(OC)c(OC)c4)cc23)cc1OC,?,·,·,·,·,8.5µM*
CN1CCN(CCCBr)CC1,1%[9.22 µM],·,·,·,·,·
COc1ccc(NC2=CC(=O)N(C)C2=O)cc1,11µM*,?,?,?,?,?
O=C(Nc1ccccn1)C(=O)Nc1ccccn1,·,1.3µM*,1.4µM*,?,4.6µM*,5.4µM*
Cc1cccc(OCC(=O)Nc2nonc2-c2ccc(Br)cc2)c1C,·,·,·,·,·,-5%
CC(=O)/C(N=Nc1cc(C)ccc1O)=C(\C)O,·,5%,22%,0%,2%,3%
COc1ccc(C(=O)Cn2nnc(-c3ccccc3F)n2)cc1,·,28%,21%,13%,4%,15µM*
Cc1ccccc1NS(=O)(=O)c1cc(C(=O)NCCSC2CCCCC2)ccc1C,-17%,-2%,1%,?,-12%,5%
COc1ccc(Cn2c(C(=O)O)c(CNCc3ccccc3F)c3ccc(OC)cc32)cc1,·,·,·,·,·,2%
CC(C)(C)C(=O)OCc1cn(-c2ccccc2)nn1,8%,13%,?,?,14%,?

# Compound activity deposited in PubChem by National Center for Advancing Translational Sciences (NCATS).
